# An excerpt weighted towards active compounds, which were near 19% of everything screened.
# TDP1 cell CPT: DT40-hTDP1 cell growth loss with CPT; AID 686979; Potency, µM (highest dose often 46.2 µM), for inactives: at the top dose activity change, negative = growth inhibition, actives largely listed as inhibitors; chicken DT40 Tdp1-/-;hTDP1 cells + 20 nM CPT, ATP luminescence, 48 h; 420,000 tested, 12% active; note: potency is the fitted concentration of half-maximal effect; nearly all actives have a fitted effect of over 55% in size
#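 Chicken DT40 Tdp1-/- cells complemented with human TDP1, 400 cells/well, exposed to compounds plus 20 nM camptothecin for at least 48 h at 37 C; viability read as ATP content by CellTiter-Glo luminescence.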
# IL-1B inflam inh: inhibitors of inflammasome signaling (IL-1 beta secretion); THP-1 LPS/ATP IL-1B secretion, AlphaLISA, 16 h; active compounds read low; activity change, % at 57.5 µM; 360,000 tested, 4.7% active; AID 743279; in the data active = activity change below about -50%; inconclusive = mostly about -30% to -49%
#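 Secreted IL-1B measured by AlphaLISA bead assay after 16 h compound exposure of THP-1 cells; compounds (final up to 57.5 uM) added 1 h before LPS (250 ng/mL) and ATP (1.25 mM) stimulation; lower signal means less secretion.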
# ELG1 DNA repair: ELG1-dependent DNA repair inhibition | HEK293T ELG1-luciferase reporter, luminescence, 16 h; DNA damage induced by 5-fluorouridine | Potency, µM (series often up to 46.1 µM), inactives show top-dose activity change, negative = inhibition, usual class: inhibitors | 330,000 tested, 2.3% active | AID 504467; note: potency is the fitted concentration of half-maximal effect; nearly all actives have a fitted effect of over 55% in size
#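 Quantitative HTS, concentration-response format. 2,000 cells/well co-treated with 5-fluorouridine and compound, 16 hr in 5% CO2 at 37 °C; ONE-Glo luminescence read after 30 min.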
# TDP1 cell noCPT: qHTS for Inhibitors of human tyrosyl-DNA phosphodiesterase 1 (TDP1): qHTS in cells in absence of CPT. Potency, µM (highest dose often 46.2 µM), for inactives: top-dose activity change, negative = growth inhibition, hits mostly inhibitors. 420,000 tested, 15% active. DT40 Tdp1-/- hTDP1 cells, no CPT, ATP luminescence, 48 h; note: potency is the fitted concentration of half-maximal effect; nearly all actives have a fitted effect of over 55% in size
#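 Stably hTDP1-transfected Tdp1-null chicken DT40 cells were treated with library compounds minus camptothecin and grown for at least 48 hr at 37 °C, after which cellular ATP was quantified by luminescence.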
# HT1080 IDH1KD tx: toxicity to HT-1080 IDH1 knockdown cells (counter line); HT-1080 IDH1 knockdown viability, ATP luminescence, 48 h; AID 686971; Potency, µM (top dose mostly 46.1 µM), for inactives: at the top dose activity, negative = toxicity, actives largely listed as cytotoxic; 360,000 tested, 2% active;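 note: potency is the fitted concentration of half-maximal effect; 0% = DMSO wells and -100% = cell-free medium wells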
#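 CellTiter-Glo luminescence after 48 h compound exposure at 37 degrees C of IDH1-knockdown HT-1080 cells in 5% FBS RPMI. %Activity scaled between DMSO wells and cell-free media wells, with curves fitted and assigned curve classes.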
# HT1080NT lethal: kills 2HG-producing HT-1080-NT fibrosarcoma cells | HT-1080-NT fibrosarcoma viability, CellTiter-Glo ATP luminescence, 48 h | Potency, µM (titrated, usually from 46.1 µM), without a hit: top-dose activity, negative = less viability, most hits filed as cytotoxic | 360,000 tested, 1.6% active;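 note: NT is the 2HG producing partner of a matched IDH1 knockdown line; potency is the fitted concentration of half-maximal effect; 0% = DMSO-treated cells and -100% = media-only wells without cells; nearly all actives have a fitted effect of over 55% in size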
#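 Luminescent CellTiter-Glo readout after 48 hours of compound exposure at 37 degrees C defined viability of HT-1080-NT cells. Activity was normalized to DMSO wells and cell-free media wells; concentration-response curves were fitted and assigned curve classes.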
# Active calls of the source: *; i = inactive; ? = inconclusive; . = no result given; [ ] = remark or other dose. Unless noted, calls come from the whole dose curve; as a rule, active = well fitted curve in the direction sought with a large enough effect; inconclusive = small, poorly fitted or top-dose-only effect, or another doubt; inactive = no such curve, though single readings can be large; an effect the other way counts as inactive or inconclusive. Unless noted, % is set by controls: 0 for no effect and ±100 for the full control effect.
SMILES,TDP1 cell CPT,IL-1B inflam inh,ELG1 DNA repair,TDP1 cell noCPT,HT1080 IDH1KD tx,HT1080NT lethal
COc1ccccc1CNc1ncnc2sc(C(=O)N3CCN(C)CC3)c(C)c12,-7.5%[9.04 µM],.,.,-16.3%,.,.
CCCCCC(=O)NNC(=S)NC(=O)c1cccc([N+](=O)[O-])c1,14.6µM*,33.0,-7.5%,13µM*,-9.8%,-2.2%
Cn1c(=O)c2cc(NC(=O)NCCc3ccccc3)ccc2n1Cc1ccc(F)cc1,?,11.0,.,?,-22.2%,-12.0%
Cn1c(OCc2cccnc2)nc2c1c(=O)n(Cc1ccc(F)cc1)c(=O)n2C,20.6µM*,10.3,?,11.6µM*,0.6%,0.4%
NS(=O)(=O)c1ccc(N/N=C/c2ccccc2Br)cc1,-3.1%,-106.1*,?,-20.6%,?,?
COc1ccccc1NS(=O)(=O)c1cccc(-n2c(O)c(C=Nc3ccccc3C(=O)O)c3ccccc3c2=O)c1,?,34.0,?,13µM*,?,?
O=C1c2ccccc2S(=O)(=O)c2cc(N3CCC(C(=O)N4CCCCC4)CC3)ccc21,20.6µM*,-11.0,.,18.4µM*,-9.0%,5.7%
Cc1cccc(NC(=O)c2cc(-c3ccc(C)c(C)c3O)n[nH]2)c1,?,0.9,?,-22.9%,-1.4%,-2.0%
O=C(CC1SC(=Nc2ccccc2)N(CCO)C1=O)Nc1ccccc1 (stereo not drawn),9.2%,5.2,?,1.4%,0.0%,-3.7%
CCOc1ccsc1C(=O)O,-9.9%,-10.1,0.6%,-32.4%,3.6%,-5.7%
Fc1ccccc1-c1nnc2ccc3ccccc3n12,1.8%,5.0,4.1%,?,0.5%,-7.7%
CNC(=O)C1CN(C(=O)c2cccc(S(=O)(=O)N3c4ccccc4CC3C)c2)c2ccccc2O1 (stereo not drawn),?,10.8,-13.8%,18.4µM*,-6.8%,-2.5%
CN(Cc1ccccc1)CC(O)COc1ccc(CNCCc2ccncc2)cc1 (stereo not drawn),?,-58.5*,-2.0%,?,?,?
N#Cc1c[nH]n2c(NC3CCCC3)c(-c3ccc(Br)cc3)nc12,18.4µM*,.,.,23.1µM*,.,.
O=C(NCc1ccccc1)C(c1ccccc1)n1c(=O)c(-c2cc3ccccc3[nH]2)nc2ccccc21 (stereo not drawn),?,16.3,.,20.6µM*,?,?
COc1ccc(C(=O)c2[nH]c(N)c(C(=O)NCCc3c[nH]c4ccccc34)c2-c2ccc(Br)cc2)cc1,?,-21.8,.,20.6µM*,?,?
COc1ccc(CC(=O)Nc2ccc(S(=O)(=O)Nc3ncccn3)cc2)cc1,9.8%,0.0,6.2%,-28.2%,12.6%,16.0%
CSc1nc2c(c(=O)[nH]1)C(c1cccc(Br)c1)CC(=O)N2 (stereo not drawn),4.3%,2.4,?,-7.8%,4.3%,2.0%
O=C1c2ccccc2C(=O)N1Cc1ccco1,7.5%,3.9,11.7%,17.0%,11.0%,13.9%
COC(=O)c1cc(NC(=O)Cn2ncc3c2-c2ccccc2OC3)cc(C(=O)OC)c1,-25.4%,.,.,-26.1%,.,.
Cc1ccc(/C=C2\SC(=S)N(CCCC(=O)NC3CCCC3)C2=O)cc1,-22.3%,i,?,18.4µM*,24.8%,9.8%
CCc1nc2ccc(C(=O)N(C)CCCN(C)C)cn2c1N(C)C(=O)C1CCCCC1,-7.4%,0.0,.,-10.7%,8.1%,25.9%
O=C(CSc1nc2ccccc2[nH]1)Nc1ccc(F)cc1,-11.7%,-26.0,-4.9%,2.1%,-3.1%,0.2%
CC(C)(C)C(=O)OCOC(=O)C1N2C(=O)CC2S(=O)(=O)C1(C)C (stereo not drawn),5.2%,.,.,-1.7%,.,.
Cc1cc[n+](CCC2CCCCC2)cc1,10µM*,.,.,11.2µM*,.,.
SMILES,TDP1 cell CPT,IL-1B inflam inh,ELG1 DNA repair,TDP1 cell noCPT,HT1080 IDH1KD tx,HT1080NT lethal
COc1ccc(-c2nc(CCNS(=O)(=O)c3ccc4c(c3)OCCO4)cs2)cc1,18.4µM*,7.7,?,16.4µM*,-5.1%,-14.8%
O=C(N/N=C/c1cccs1)c1ccc(-n2cccc2)cc1,1.8%,-22.7,4.5%,?,18.7%,1.3%
CCOC(=O)c1c(-c2ccccc2)oc2ccc(OCC(O)CN(C)C)cc12 (stereo not drawn),?,-65.1*,?,23.1µM*,14.6µM*,25.9µM*
Nc1c(C(=O)NCc2cccs2)nnn1CC(=O)Nc1cccc(F)c1,2.5%,.,.,-7.0%,.,.
CCOC(=O)c1ccc(NC(=O)CN(C)S(=O)(=O)c2ccc(Br)s2)cc1,5.3%,-71.7*,25.9µM*,?,-17.1%,-6.2%
COc1ccccc1/C=C/C(=O)OCC(=O)Nc1ccc2c(c1)OCCO2,2.1%,-8.9,0.8%,4.1%,-2.5%,-0.1%
CC(=O)c1cccc(NC(=O)Cc2cccs2)c1,-1.8%,-0.7,-1.7%,-21.2%,-2.4%,19.3%
CCOc1ccc(NC(=O)Cn2c(=O)cc(C)c3c(C)nn(-c4cccc(Cl)c4C)c32)cc1,25.9µM*,.,.,13µM*,.,.
CCn1c(C)c(C2=CCN(S(=O)(=O)c3ccc(C)cc3)CC2)c2ccccc21,?,-6.2,-3.7%,18.4µM*,15.2%,6.1%
CC(=O)c1ccc(NC(=O)c2nn(C)c3c2CS(=O)(=O)c2ccccc2-3)cc1,-17.5%,.,.,-12.2%,.,.
CN(C)c1ccc(-c2ccnc3c2CC(C)(C(=O)Nc2cccc(C(F)(F)F)c2)O3)cc1 (stereo not drawn),-60.2%,-18.2,.,?,8.4%,-0.3%
Cc1cccc(NC(=S)N/N=C/c2cccn2Cc2ccc(F)cc2)c1,?,6.7,?,16.4µM*,-13.6%,-19.8%
O=c1c2cc(N3CCOCC3)ccc2[nH]c(=S)n1Cc1cccc(Cl)c1,20.6µM*,20.6,-4.0%,?,?,?
COc1cc(NC(=O)c2cccs2)c(OC)cc1NC(=O)CCC(=O)Nc1ccc2ncccc2c1,?,-15.3,14.6µM*,?,?,?
COc1ccc([N+](=O)[O-])c2c1CCN2C(=O)CC[C@H](N)C(=O)O,2.9%,.,.,-16.3%,.,.
O=C(COc1cccnc1[N+](=O)[O-])N1N=C(c2ccc(Cl)cc2)CC1c1ccco1 (stereo not drawn),?,-24.6,?,2.91µM*,?,?
COc1ccc(OC)c(NC(=O)N2CCC(N3CCN(Cc4ccc(F)cc4)C(=O)C3=O)CC2)c1,6.2%,.,.,4.9%,.,.
CN(C)c1ccc(N/C(=N\S(=O)(=O)c2cccs2)c2ccccc2)cc1,?,-22.9,4.4%,6.51µM*,-7.1%,-4.4%
